Measured values from PubChem BioAssay AID745 (Emory University Molecular Libraries Screening Center, 2007).
Hit rate of the full screen: of about 33,000 compounds, about 40 (0.1%) were called active. Only a selection was taken, and actives are over-represented in it overall. Unmarked numbers belong to inactive results. Rule as the data show it: active = z-score below about -3; inactive = the rest.

Assay: inhibitors of measles virus growth in cells, primary screen, measles RdRp inhibitor project, cell-based, single point, HTS (AID 745)
Conditions: infected Vero cells, GFP fluorescence, 64 h; stronger effect = lower value

With `COc1nc(SC)nnc1C` as the molecule, how does the z-score read?
Its z-score is -5.82 (active).

For `NS(=O)(=O)c1ccc(CCNC(=O)c2ccc3c(=O)n(Cc4ccco4)c(=S)[nH]c3c2)cc1`, which z-score is on record?
The z-score was 0.48.

With `Nc1c(C(=O)Nc2ccc(Br)cc2)sc2nc3c(c(-c4ccco4)c12)CCCCC3` as the molecule, how does the z-score read?
The z-score was -0.89.

With `Cc1cccc(NC(=O)c2ccc(F)c(S(=O)(=O)N3CC(C)CC(C)C3)c2)c1` (centres undefined) as the molecule, how does the z-score read?
Its z-score is -0.97.

With `COc1ccc(OC)c(NC(=O)c2c(NCc3ccc(C)o3)sc3c2CCC3)c1` as the molecule, how does the z-score read?
Its z-score is -1.95.

Which z-score does the source give for `COc1ccc(NC(=O)CN2C(=O)C3C4CCC(C4)C3C2=O)cc1` (centres undefined) here?
Its z-score is 0.52.

For `O=C(O)COc1ccc(-c2cc(C(=O)O)c3cc(Br)ccc3n2)cc1`, which z-score is on record?
The z-score was 0.41.

With `C=CCOc1ccc(NC(=O)C(=O)NC(C)c2ccccc2)cc1` (centres undefined) as the molecule, how does the z-score read?
Its z-score is 0.77.

Which z-score does the source give for `O=C1C(=O)N(c2nccs2)C(c2ccccc2Cl)/C1=C(\O)c1ccc(F)cc1` (centres undefined) here?
Its z-score is 1.65.

For `COc1ccccc1-n1c(C)nc2cc(C(=O)NCc3cccnc3)ccc21`, which z-score is on record?
Its z-score is 1.95.

For `Cc1cc(C)cc(NC(=O)C(C)N(c2ccccc2)S(C)(=O)=O)c1` (centres undefined), which z-score is on record?
The z-score was 0.11.

With `CC(C)CC(=O)N1CCN(Cc2ccccc2Br)CC1` as the molecule, how does the z-score read?
The z-score was 0.09.

For `CC(C)Sc1oc(-c2ccc(F)cc2)nc1S(=O)(=O)c1ccc(Cl)cc1`, which z-score is on record?
Its z-score is -1.46.

For `Cc1ccc(-n2c(SCC(=O)OCc3ccccc3)nc3c(c2=O)SCC3)cc1`, which z-score is on record?
Its z-score is -1.

For `O=C(Nc1ccc(Cl)cn1)c1ccc(-c2ccc(Cl)cc2)o1`, which z-score is on record?
The z-score was -0.31.

Which z-score does the source give for `CC(=O)Nc1cc(C(=O)N(C)CCC#N)ccc1Sc1ccc(Cl)cc1` here?
Its z-score is -1.08.

Which z-score does the source give for `Nc1nc2ccccc2n1CCOc1ccc([N+](=O)[O-])cc1` here?
Its z-score is -0.25.

For `O=C1COc2ccc(Cl)cc2N1`, which z-score is on record?
Its z-score is 0.06.

With `CC(=O)NC1=NN(C(C)=O)C(c2ccc3c(c2)OCO3)S1` (centres undefined) as the molecule, how does the z-score read?
Its z-score is -0.09.

Which z-score does the source give for `Cc1noc(NS(=O)(=O)c2ccc(NC(=O)c3cccc(Br)c3)cc2)c1C` here?
Its z-score is 0.43.

For `COc1ccc(C2C(C(=O)Nc3ccc(Br)cc3C)c3ccccc3C(=O)N2C)cc1` (centres undefined), which z-score is on record?
The z-score was -0.56.

With `Cc1ccc(CNC(=O)CCSCc2cccc(Cl)c2)cc1` as the molecule, how does the z-score read?
The z-score was -0.79.

Which z-score does the source give for `COC(=O)Cn1c(=O)n(-c2ccccc2)c(=O)n1CC(=O)OC` here?
The z-score was 1.19.

Which z-score does the source give for `CCC(C)NC(=O)C1(C)CCC(=O)N1CCN1CCCCCC1` (centres undefined) here?
The z-score was -0.27.

Which z-score does the source give for `Cc1ccccc1C(=O)Nc1cccc(F)c1` here?
The z-score was 1.39.

Which z-score does the source give for `O=C(CSc1nc2c([nH]c3ccccc32)c(=O)n1-c1cccc(Cl)c1)Nc1nccs1` here?
Its z-score is -1.08.

Which z-score does the source give for `Cc1cc(C(=O)NCCCN=C2NS(=O)(=O)c3ccccc32)c2ccccc2n1` here?
Its z-score is 1.11.

With `O=C(NCc1ccc(F)cc1)c1ccc2c(=O)n(C3CCCC3)c(=S)[nH]c2c1` as the molecule, how does the z-score read?
The z-score was -0.53.

With `CCOc1ccc(C(=O)Nc2ccc3nn(-c4ccc(OC)cc4)nc3c2)cc1Cl` as the molecule, how does the z-score read?
Its z-score is 0.27.

For `Cc1ccc(S(=O)(=O)n2nc(OC(=O)c3ccc(F)cc3)cc2N)cc1`, which z-score is on record?
The z-score was -1.65.

For `COc1ccc(Cl)cc1NC(=O)CSc1nc2cc(OC)c(OC)cc2c2nc(C)nn12`, which z-score is on record?
The z-score was -0.11.

With `COc1cc(C(=O)Nc2ccc(C(C)=O)cc2)cc(OC)c1OC` as the molecule, how does the z-score read?
The z-score was 0.14.

For `CC(C)(C)c1ccc(C(=O)Nc2ccc(N3CCOCC3)c(Cl)c2)cc1`, which z-score is on record?
Its z-score is -1.1.

With `C=CCC1(C#N)C(=S)NC(c2ccccc2)=C(C(=O)OCC)C1c1cccnc1` (centres undefined) as the molecule, how does the z-score read?
The z-score was 1.37.

Which z-score does the source give for `CCCn1c(C(C)NC(=O)C(C)(C)C)nc2ccccc21` (centres undefined) here?
The z-score was -0.58.

With `Cc1ccc(C(=O)Nc2ccc(Br)cn2)cc1C` as the molecule, how does the z-score read?
The z-score was -0.15.

With `CC1=C(C(=O)OCC(C)C)C(c2ccc(OCc3ccccc3)cc2)N2C(=O)CCSC2=N1` (centres undefined) as the molecule, how does the z-score read?
Its z-score is -0.14.

Which z-score does the source give for `Cc1cc(C)cc(NC(=O)CCCn2c(=S)[nH]c3ccccc3c2=O)c1` here?
The z-score was -1.99.

With `Cc1ccccc1NCc1cccc([N+](=O)[O-])c1` as the molecule, how does the z-score read?
Its z-score is 0.03.

For `Cc1ccccc1CSC1=NCCN1C(=O)C12CC3CC(CC(C3)C1)C2`, which z-score is on record?
The z-score was -0.58.

For `COc1cc(C2NC(=O)N(C)C(C)=C2C(=O)OCCc2ccccc2)cc(Br)c1O` (centres undefined), which z-score is on record?
Its z-score is -0.63.

For `Cc1cccc(NC(=O)c2cc3c(=O)n4cccc(C)c4nc3s2)c1`, which z-score is on record?
Its z-score is -1.13.

Which z-score does the source give for `CCOC(=O)c1c(C)oc2ccc(N(C(=O)c3ccccc3Cl)S(=O)(=O)c3cccc([N+](=O)[O-])c3)cc12` here?
The z-score was -0.28.

For `CN(C(=O)CCn1c(=S)oc2ccccc21)C1CCCCC1`, which z-score is on record?
The z-score was -2.69.

For `N#Cc1c(NC(=O)CCCC(=O)O)sc2c1CCCC2`, which z-score is on record?
Its z-score is -0.15.

With `Cc1ccc(S(=O)(=O)N2CCCCCC2)cc1C(=O)Nc1ccc(Br)cc1` as the molecule, how does the z-score read?
Its z-score is -0.48.

For `CCn1cc(C(=O)NCCCN2CCCCCC2)c2cc(OC)c(OC)cc2c1=O`, which z-score is on record?
The z-score was -0.6.

Which z-score does the source give for `CCOC(=O)Cc1nnc(NC(=O)c2ccc([N+](=O)[O-])cc2)s1` here?
Its z-score is -0.27.

Which z-score does the source give for `Cc1cc(N2C(=O)c3ccccc3C2=O)ccc1Br` here?
The z-score was -1.04.

Which z-score does the source give for `COc1ccc(-c2cc(C(=O)Nc3sc4c(c3C(N)=O)CCCC4)no2)cc1` here?
The z-score was 0.31.

With `O=C(NCCN1CCOCC1)c1cc(Sc2cccc(Cl)c2)nc2ccccc12` as the molecule, how does the z-score read?
Its z-score is 0.36.

Which z-score does the source give for `Cc1ccc(C)c(OCCc2c(C)n[nH]c2C)c1` here?
The z-score was 0.

With `CCOc1ccc(C(=O)Nc2cccc(-c3nc4cc(C)ccc4o3)c2)cc1Br` as the molecule, how does the z-score read?
The z-score was -0.49.

Which z-score does the source give for `Cn1c(=O)c(=O)n(C)c2cc(S(=O)(=O)N3CCCc4ccccc43)ccc21` here?
Its z-score is -0.1.

Which z-score does the source give for `O=[N+]([O-])c1ccc(C=Nc2ccc(-c3nc4ccccc4o3)cc2)s1` here?
Its z-score is -1.32.

For `O=C1C2C3c4ccccc4C(Br)(c4ccccc43)C2C(=O)N1c1ccc([N+](=O)[O-])cc1` (centres undefined), which z-score is on record?
Its z-score is -0.34.

For `CCCCN(C)Cc1c(O)ccc2c(=O)c(Oc3ccc(CC)cc3)c(C(F)(F)F)oc12`, which z-score is on record?
The z-score was -0.69.

Which z-score does the source give for `COC(=O)c1ccc(Sc2ccc(C)cc2)c([N+](=O)[O-])c1` here?
Its z-score is 0.34.

Which z-score does the source give for `CC(C)c1ccc(NC(=O)c2ccc(NC3CCCC(C)C3C)c([N+](=O)[O-])c2)cc1` (centres undefined) here?
Its z-score is -0.26.
